Reference: ChEMBL document CHEMBL1961873, “Compounds: GSK PKIS; Assays: Nanosyn kinase panel” (2012)

Columns and labels:
[1] = target: T1, Tyrosine-protein kinase receptor TYRO3 (Homo sapiens) (UniProt Q06418); conditions: at 1 µM
T1 sequence (whole entry): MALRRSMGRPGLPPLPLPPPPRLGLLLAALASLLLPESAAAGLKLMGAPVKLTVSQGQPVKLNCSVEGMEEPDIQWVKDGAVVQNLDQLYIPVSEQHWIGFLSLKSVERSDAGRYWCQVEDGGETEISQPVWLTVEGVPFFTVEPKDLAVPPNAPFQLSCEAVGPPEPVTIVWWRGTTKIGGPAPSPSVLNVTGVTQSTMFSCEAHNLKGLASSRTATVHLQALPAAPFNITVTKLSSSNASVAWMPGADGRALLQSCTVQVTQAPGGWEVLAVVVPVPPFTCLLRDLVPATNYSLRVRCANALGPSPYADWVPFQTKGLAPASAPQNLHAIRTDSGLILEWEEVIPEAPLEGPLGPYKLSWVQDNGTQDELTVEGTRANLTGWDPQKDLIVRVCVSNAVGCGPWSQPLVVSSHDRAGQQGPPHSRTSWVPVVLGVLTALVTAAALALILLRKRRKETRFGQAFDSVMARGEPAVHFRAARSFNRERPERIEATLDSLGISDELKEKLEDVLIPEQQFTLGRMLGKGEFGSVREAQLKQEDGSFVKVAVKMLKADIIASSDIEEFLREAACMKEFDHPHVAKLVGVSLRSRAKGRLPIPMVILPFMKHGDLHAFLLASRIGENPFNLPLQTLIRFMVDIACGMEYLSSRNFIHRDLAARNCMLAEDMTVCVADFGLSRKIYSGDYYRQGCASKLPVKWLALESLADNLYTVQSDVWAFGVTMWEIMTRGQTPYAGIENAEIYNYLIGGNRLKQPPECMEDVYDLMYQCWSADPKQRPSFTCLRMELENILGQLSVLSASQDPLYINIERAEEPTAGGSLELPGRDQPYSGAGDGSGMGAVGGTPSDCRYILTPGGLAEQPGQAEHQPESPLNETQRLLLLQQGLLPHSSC

[2] = target: Tyrosine-protein kinase Yes (Homo sapiens) (UniProt P07947); conditions: at 0.1 µM
Tyrosine-protein kinase Yes (Homo sapiens), sequence (P07947 2-543 limits assumed): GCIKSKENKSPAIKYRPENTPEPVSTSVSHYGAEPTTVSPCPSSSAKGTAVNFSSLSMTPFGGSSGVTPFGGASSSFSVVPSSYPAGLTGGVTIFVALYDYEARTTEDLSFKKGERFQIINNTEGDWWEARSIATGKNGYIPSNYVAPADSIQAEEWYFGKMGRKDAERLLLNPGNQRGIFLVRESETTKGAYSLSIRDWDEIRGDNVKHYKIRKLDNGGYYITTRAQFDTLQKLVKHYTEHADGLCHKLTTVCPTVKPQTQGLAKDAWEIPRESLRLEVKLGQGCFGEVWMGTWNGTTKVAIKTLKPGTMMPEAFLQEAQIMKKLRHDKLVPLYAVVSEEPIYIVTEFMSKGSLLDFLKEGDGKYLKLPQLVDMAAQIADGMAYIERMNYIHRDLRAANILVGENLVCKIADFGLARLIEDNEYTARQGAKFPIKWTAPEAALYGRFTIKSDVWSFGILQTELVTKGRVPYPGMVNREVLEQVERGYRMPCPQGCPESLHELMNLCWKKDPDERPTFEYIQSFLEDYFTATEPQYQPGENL

[3] = target: Tyrosine-protein kinase Yes (Homo sapiens) (UniProt P07947); conditions: at 1 µM
[4] = target: T2, Tyrosine-protein kinase ZAP-70 (Homo sapiens) (UniProt P43403); conditions: at 0.1 µM
T2 sequence (whole entry): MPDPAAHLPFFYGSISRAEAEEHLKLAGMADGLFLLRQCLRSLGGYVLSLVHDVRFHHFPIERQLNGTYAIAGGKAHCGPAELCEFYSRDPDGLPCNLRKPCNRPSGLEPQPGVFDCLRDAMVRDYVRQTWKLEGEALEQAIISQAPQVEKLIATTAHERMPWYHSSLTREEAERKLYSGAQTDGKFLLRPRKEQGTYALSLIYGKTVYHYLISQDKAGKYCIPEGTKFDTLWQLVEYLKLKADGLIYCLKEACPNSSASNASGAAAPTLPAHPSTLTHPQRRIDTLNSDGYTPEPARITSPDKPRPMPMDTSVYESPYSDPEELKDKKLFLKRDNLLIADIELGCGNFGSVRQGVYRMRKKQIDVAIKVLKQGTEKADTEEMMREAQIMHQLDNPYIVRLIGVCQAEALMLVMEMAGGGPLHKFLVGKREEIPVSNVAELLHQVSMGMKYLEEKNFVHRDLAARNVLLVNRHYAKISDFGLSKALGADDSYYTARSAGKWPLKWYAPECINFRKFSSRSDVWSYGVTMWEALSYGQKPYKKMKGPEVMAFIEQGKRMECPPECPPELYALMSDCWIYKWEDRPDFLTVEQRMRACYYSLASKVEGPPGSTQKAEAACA

[5] = target: T2, Tyrosine-protein kinase ZAP-70 (Homo sapiens); conditions: at 1 µM
[6] = target: Serine/threonine-protein kinase B-raf (Homo sapiens) (UniProt P15056); conditions: at 0.1 µM
Serine/threonine-protein kinase B-raf (Homo sapiens), sequence (P15056 whole entry): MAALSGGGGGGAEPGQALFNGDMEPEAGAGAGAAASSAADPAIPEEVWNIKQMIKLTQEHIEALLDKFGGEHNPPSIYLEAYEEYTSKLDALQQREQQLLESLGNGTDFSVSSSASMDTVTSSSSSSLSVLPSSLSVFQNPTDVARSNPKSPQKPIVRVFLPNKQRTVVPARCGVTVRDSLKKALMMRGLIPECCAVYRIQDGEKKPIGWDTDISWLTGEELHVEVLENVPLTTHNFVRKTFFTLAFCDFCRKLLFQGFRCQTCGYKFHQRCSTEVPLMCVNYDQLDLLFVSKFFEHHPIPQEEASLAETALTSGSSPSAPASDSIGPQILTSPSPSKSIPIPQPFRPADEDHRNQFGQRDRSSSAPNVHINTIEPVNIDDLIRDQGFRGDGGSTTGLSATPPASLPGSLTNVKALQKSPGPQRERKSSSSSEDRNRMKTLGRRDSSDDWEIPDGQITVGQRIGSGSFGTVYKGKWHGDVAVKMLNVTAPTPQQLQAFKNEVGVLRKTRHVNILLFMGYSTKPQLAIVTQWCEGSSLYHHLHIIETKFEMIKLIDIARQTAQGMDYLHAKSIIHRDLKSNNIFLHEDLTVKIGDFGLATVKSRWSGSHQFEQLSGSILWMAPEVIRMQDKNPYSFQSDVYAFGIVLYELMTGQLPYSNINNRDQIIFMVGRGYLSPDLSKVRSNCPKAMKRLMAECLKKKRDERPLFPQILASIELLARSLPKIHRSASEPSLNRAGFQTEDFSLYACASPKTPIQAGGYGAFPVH

[7] = target: Serine/threonine-protein kinase B-raf (Homo sapiens) (UniProt P15056); conditions: at 1 µM
[8] = system: Serine/threonine-protein kinase B-raf (Homo sapiens), P15056 [V600E]; conditions: at 0.1 µM
Serine/threonine-protein kinase B-raf (Homo sapiens), P15056 [V600E], sequence (P15056 whole entry V600E): as the sequence (P15056 whole entry) above, with V600E counted along it

[9] = system: Serine/threonine-protein kinase B-raf (Homo sapiens), P15056 [V600E]; conditions: at 1 µM
[10] = target: RAF proto-oncogene serine/threonine-protein kinase (Homo sapiens) (UniProt P04049); conditions: at 0.1 µM
RAF proto-oncogene serine/threonine-protein kinase (Homo sapiens), sequence (P04049 whole entry): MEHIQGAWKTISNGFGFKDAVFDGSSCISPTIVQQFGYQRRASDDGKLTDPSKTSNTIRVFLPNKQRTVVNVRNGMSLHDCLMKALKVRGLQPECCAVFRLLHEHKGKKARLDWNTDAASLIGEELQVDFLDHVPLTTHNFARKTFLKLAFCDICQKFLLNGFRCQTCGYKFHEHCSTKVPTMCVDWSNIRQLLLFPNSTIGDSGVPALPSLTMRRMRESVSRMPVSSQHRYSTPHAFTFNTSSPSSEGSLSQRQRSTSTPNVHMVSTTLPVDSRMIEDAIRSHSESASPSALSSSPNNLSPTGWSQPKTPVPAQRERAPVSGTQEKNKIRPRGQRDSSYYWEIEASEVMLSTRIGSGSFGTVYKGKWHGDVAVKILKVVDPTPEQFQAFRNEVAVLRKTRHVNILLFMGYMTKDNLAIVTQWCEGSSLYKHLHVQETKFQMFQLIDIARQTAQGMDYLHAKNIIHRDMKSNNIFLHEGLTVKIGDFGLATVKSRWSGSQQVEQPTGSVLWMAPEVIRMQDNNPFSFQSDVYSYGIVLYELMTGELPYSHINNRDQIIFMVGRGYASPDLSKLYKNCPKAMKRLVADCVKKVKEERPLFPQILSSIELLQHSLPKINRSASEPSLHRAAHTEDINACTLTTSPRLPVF

[11] = target: RAF proto-oncogene serine/threonine-protein kinase (Homo sapiens) (UniProt P04049); conditions: at 1 µM
[12] = target: T3, Interleukin-1 receptor-associated kinase 4 (Homo sapiens) (UniProt Q9NWZ3); conditions: at 0.1 µM
T3 sequence (whole entry): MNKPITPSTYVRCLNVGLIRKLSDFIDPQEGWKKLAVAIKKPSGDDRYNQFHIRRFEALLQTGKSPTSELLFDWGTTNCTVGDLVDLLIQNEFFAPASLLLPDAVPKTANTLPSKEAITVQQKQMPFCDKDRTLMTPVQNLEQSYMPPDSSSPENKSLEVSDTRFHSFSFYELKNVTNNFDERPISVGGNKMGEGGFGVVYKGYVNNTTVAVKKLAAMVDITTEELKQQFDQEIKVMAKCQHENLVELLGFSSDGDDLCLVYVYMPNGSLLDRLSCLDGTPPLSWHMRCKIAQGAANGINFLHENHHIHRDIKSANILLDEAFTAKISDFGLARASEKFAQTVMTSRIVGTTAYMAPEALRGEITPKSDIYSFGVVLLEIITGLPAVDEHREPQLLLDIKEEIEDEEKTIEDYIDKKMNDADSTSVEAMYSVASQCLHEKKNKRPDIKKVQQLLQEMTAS

[13] = target: T3, Interleukin-1 receptor-associated kinase 4 (Homo sapiens); conditions: at 1 µM
[14] = target: Leucine-rich repeat serine/threonine-protein kinase 2 (Homo sapiens) (UniProt Q5S007); conditions: at 0.1 µM
Leucine-rich repeat serine/threonine-protein kinase 2 (Homo sapiens), sequence (Q5S007 whole entry): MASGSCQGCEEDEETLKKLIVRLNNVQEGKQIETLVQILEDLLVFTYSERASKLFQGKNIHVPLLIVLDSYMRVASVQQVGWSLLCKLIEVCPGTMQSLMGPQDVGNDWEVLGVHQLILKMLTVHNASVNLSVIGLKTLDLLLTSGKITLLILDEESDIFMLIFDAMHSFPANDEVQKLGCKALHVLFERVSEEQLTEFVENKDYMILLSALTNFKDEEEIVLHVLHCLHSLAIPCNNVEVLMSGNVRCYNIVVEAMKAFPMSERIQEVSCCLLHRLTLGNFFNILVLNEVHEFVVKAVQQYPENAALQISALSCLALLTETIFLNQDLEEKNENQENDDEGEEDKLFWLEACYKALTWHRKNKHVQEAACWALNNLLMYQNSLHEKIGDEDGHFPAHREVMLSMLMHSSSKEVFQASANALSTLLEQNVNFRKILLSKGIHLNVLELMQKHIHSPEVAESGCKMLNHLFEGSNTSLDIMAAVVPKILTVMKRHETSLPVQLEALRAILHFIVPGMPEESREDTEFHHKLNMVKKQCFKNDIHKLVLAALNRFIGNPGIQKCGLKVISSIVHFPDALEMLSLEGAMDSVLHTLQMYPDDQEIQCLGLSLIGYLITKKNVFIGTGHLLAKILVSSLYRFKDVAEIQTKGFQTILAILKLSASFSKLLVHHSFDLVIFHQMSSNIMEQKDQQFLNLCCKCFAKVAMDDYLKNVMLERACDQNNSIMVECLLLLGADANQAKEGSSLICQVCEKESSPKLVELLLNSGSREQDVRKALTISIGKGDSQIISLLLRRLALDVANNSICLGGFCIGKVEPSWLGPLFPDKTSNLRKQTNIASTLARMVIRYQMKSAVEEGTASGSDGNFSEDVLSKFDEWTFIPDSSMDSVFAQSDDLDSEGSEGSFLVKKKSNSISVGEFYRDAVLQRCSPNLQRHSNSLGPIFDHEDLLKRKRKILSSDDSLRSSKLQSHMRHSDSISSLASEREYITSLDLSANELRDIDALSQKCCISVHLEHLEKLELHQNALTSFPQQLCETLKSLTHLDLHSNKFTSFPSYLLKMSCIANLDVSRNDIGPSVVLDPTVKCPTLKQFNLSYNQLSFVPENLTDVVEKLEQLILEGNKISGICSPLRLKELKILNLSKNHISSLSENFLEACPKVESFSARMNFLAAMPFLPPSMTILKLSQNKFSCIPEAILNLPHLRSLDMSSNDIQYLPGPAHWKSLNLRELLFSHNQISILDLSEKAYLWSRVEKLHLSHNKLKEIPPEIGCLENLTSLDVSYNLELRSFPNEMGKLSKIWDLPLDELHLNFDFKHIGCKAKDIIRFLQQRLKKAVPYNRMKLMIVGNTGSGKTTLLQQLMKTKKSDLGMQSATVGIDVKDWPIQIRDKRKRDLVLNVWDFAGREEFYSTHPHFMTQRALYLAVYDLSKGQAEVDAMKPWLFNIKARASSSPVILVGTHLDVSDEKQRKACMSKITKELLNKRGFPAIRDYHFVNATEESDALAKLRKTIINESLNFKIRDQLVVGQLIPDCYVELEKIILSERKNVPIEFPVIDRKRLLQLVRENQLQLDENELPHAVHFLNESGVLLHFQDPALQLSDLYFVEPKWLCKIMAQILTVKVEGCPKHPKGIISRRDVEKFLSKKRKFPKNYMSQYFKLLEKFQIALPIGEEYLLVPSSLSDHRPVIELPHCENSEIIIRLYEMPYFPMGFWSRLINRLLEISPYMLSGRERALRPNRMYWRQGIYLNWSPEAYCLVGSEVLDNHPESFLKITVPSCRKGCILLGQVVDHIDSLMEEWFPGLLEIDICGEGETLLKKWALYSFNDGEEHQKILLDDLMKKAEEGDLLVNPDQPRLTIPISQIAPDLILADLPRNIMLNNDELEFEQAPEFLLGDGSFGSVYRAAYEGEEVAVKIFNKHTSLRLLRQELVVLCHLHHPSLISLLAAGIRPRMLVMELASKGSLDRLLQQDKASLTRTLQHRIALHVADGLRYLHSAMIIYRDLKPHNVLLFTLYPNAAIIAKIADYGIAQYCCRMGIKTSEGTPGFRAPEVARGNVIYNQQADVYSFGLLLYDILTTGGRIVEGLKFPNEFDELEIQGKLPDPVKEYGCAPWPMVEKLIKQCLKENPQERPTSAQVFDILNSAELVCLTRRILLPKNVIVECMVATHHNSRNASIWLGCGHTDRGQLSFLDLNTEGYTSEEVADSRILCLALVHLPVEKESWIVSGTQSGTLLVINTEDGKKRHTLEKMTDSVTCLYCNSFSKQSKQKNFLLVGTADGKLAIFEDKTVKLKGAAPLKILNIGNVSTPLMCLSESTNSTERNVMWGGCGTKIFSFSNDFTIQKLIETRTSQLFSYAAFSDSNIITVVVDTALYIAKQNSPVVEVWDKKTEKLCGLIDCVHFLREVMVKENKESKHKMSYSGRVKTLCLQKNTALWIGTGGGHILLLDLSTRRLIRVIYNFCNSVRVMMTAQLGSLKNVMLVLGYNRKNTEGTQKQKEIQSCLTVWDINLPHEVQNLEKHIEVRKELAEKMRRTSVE

[15] = target: Leucine-rich repeat serine/threonine-protein kinase 2 (Homo sapiens) (UniProt Q5S007); conditions: at 1 µM
[16] = system: Leucine-rich repeat serine/threonine-protein kinase 2 (Homo sapiens), Q5S007 [G2019S]; conditions: at 0.1 µM
Leucine-rich repeat serine/threonine-protein kinase 2 (Homo sapiens), Q5S007 [G2019S], sequence (Q5S007 whole entry G2019S): as the sequence (Q5S007 whole entry) above, with G2019S counted along it

[17] = system: Leucine-rich repeat serine/threonine-protein kinase 2 (Homo sapiens), Q5S007 [G2019S]; conditions: at 1 µM

Row | SMILES | inhibition [1] [%] | inhibition [2] [%] | inhibition [3] [%] | inhibition [4] [%] | inhibition [5] [%] | inhibition [6] [%] | inhibition [7] [%] | inhibition [8] [%] | inhibition [9] [%] | inhibition [10] [%] | inhibition [11] [%] | inhibition [12] [%] | inhibition [13] [%] | inhibition [14] [%] | inhibition [15] [%] | inhibition [16] [%] | inhibition [17] [%]
1 | CNC(=O)c1cc(-c2ccc(F)cc2)cc(-c2ccc(S(=O)(=O)N3CCCC3)cc2)c1N | 1.73 | 2.18 | 3.44 | -0.4 | -0.59 | 3.72 | 3.4 | 3.04 | 3.6 | 0.46 | -2.71 | 0.68 | 1.45 | 1.42 | 2.9 | 4.27 | 5.64
2 | COc1ccc(CNC(=O)c2ccc(-c3cc(-c4nnc(C)o4)ccc3C)cc2)cc1 | 4.48 | -0.74 | 7.13 | 2.69 | 2.94 | 0.94 | -0.29 | 1.06 | 1.01 | 1.48 | -4.44 | 0.85 | 1.98 | 3.51 | 10.8 | 5.52 | 9.35
3 | CCOc1ccc2c(-c3ccnc(Nc4cccc(C(F)(F)F)c4)n3)cnn2n1 | 2.7 | 0.08 | 3.08 | 0.89 | 2.78 | 3.46 | 1.64 | 3.04 | 0.8 | -2.28 | -1.21 | 0.16 | 1.01 | 3.4 | 6.76 | 4.61 | 10.4
4 | COc1ccc(-c2oc3ncnc(N)c3c2-c2ccc(NC(=O)Nc3cc(C(F)(F)F)ccc3F)cc2)cc1 | 49.4 | 15.7 | 80.1 | 0.23 | 4.77 | 6.96 | 19.6 | 8.1 | 23.9 | 2.02 | 5.86 | -1.07 | 2.91 | 6.22 | 15 | 5.81 | 16.8
5 | COc1ccc(-c2cc(-c3c[nH]nc3-c3ccccn3)ccn2)cc1 | 4.46 | 3.5 | 7.41 | 1.69 | 2.09 | 7.54 | 6.98 | 7.82 | 6.42 | 0.24 | 0.07 | -2.78 | 2.03 | 2.47 | 7.04 | 4.82 | 7.48
6 | CNC(=O)c1cccc(C#Cc2cncnc2Nc2ccc(OCc3cccc(F)c3)c(Cl)c2)c1 | 1.74 | 2.71 | 4.41 | 2.49 | -0.96 | 0.05 | 2.22 | 0.09 | 1.59 | 2.66 | -1.34 | -3.89 | 0.26 | 0.02 | 3.48 | -1.1 | 3.49
7 | N#Cc1c(NC(=O)CN2CCOCC2)sc2c1CCCC2 | 3.91 | 3.9 | 3.95 | 1.13 | -1.02 | 5.62 | 6.96 | 5.95 | 4.84 | 4.41 | -1.23 | 1.87 | 2.93 | 2.88 | 8.63 | 3.95 | 8.85
